Ba/F3 V617F tox = lowers viability of Ba/F3 cells expressing EpoR and JAK2V617F; ATP luminescence; inhibition, % at 5.6 µM; 1.1% of 220,000 active;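 active = inhibition above the campaign mean plus 3 SD over all tested compounds, cut at about 24% in these data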;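 note: cytokine-independent growth of Ba/F3 cells driven by EpoR plus mutant JAK2; 0% = DMSO-treated cells and 100% = JAK inhibitor I control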
BaF3 tox = reduces parental Ba/F3 cell viability, JAK2V617F counter-screen | 1.1% of 220,000 active | inhibition, % at 5.6 µM | CellTiter-Glo ATP luminescence;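 active = inhibition above a per-campaign cutoff, the mean inhibition of all tested compounds plus 3 SD, cut at about 27% in these data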;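 note: 0% = DMSO wells and 100% = JAK Inhibitor I control wells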
aSyn 5UTR inh = 5' untranslated region of α-synuclein, MLPCN primary screen; inhibition, % (tested at 7.5 µM); 0.82% of 300,000 active; alpha-synuclein 5'UTR reporter, inhibitor activity; in the data active = inhibition above about 60%;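 note: H4 neuroglioblastoma cells stably carrying SNCA 5'UTR luciferase fusion; 0% = DMSO wells and 100% = positive control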
IEC-6 tox-1 = counter-screen for KLF5 inhibitors: cytotoxicity in IEC-6 cells; inhibition, % at 5 µM; IEC-6 cytotoxicity, luminescence viability; 0.78% of 290,000 active; in the data active = inhibition above about 22%;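 note: 0% = plate median of test compound wells and 100% = cytotoxic reference compound wells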
KLF5 inhibitor = kruppel-like factor 5 inhibition; 0.23% of 290,000 active; AID 1700; inhibition, % at 5 µM; DLD-1 KLF5 promoter-luciferase reporter, luminescence;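 active = inhibition above a per-plate limit of that plate's mean compound inhibition plus 3 SD, cut at about 60% in these data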;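 note: 0% = DMSO wells and 100% = LY294002 at 200 µM; higher means less KLF5 promoter-driven luciferase light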
APP 5UTR inh = APP translation inhibition; SH-SY5Y APP 5'UTR-luciferase reporter, luminescence; inhibition, % at 2 µM; 0.82% of 190,000 active;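 active = inhibition above a set limit, derived from the sample mean plus 3 SD, cut at about 45% in these data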
KLF5 confirm = confirmation of KLF5 inhibitors; shares compounds with KLF5 inhibitor; DLD-1 KLF5 promoter firefly luciferase reporter, luminescence; AID 1834; inhibition, % at 4 µM; 79% of 610 active;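 active = inhibition above a set limit taken from the earlier primary screen, cut at about 63% in these data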;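 note: 0% = DMSO wells and 100% = LY294002 at 200 µM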
IEC-6 tox-2 = counter-screen for KLF5 inhibitors: cytotoxicity in rat IEC-6 cells; shares compounds with KLF5 inhibitor; IEC-6 rat intestinal cells, viability luminescence; inhibition, % at 4 µM; 56% of 610 active; in the data active = inhibition above about 23%;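 note: cells exposed to compounds for 48 hours before viability read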
* marks the source's active call; other numbers are inactive results; / = not tested or not shown. This is a sample that favours compounds with a hit; in the whole collection about 2.1% have one here.

SMILES	Ba/F3 V617F tox	BaF3 tox	aSyn 5UTR inh	IEC-6 tox-1	KLF5 inhibitor	APP 5UTR inh	KLF5 confirm	IEC-6 tox-2
CCOC(=O)Cn1c(=O)c2c(nc(Br)n2Cc2ccccc2)n(C)c1=O	-3	2	/	1	10	-2	/	/
COc1ccccc1N1CCN(C(=O)c2cn(C)c3ccc(S(=O)(=O)N4CCOCC4)cc3c2=O)CC1	/	/	7	-1	-29	/	/	/
C/C(=N\Nc1ccc2nncn2n1)c1ccccn1	76*	69*	94*	2	68*	/	76*	83*
CCOC(=O)c1sc(NC(=O)c2cc3ccccc3o2)nc1C	4	2	-113	6	82*	-116	62*	-4
CC(C)(C)c1nc2sc3c(c2c(=O)o1)CCCC3	2	4	5	-3	69*	10	3	-6
COc1cccc(CNS(=O)(=O)c2c(C)[nH]c(C)c2C(=O)N2CCCCC2)c1	/	/	3	6	-10	/	/	/
Nc1ncnc2c1ncn2[C@H]1C[C@H](O)[C@@H](COP(=O)(O)O)O1	6	11	9	-6	75*	11	-3	7
CC(C)(C)C(=O)Nc1cc2nn(-c3ccccc3)nc2cc1Cl	-2	4	/	6	83*	-8	93*	9
CCn1c(CNc2ccccc2Cl)nnc1SCCN1CCCCC1	3	1	7	3	-8	-3	/	/
Cc1ccc(-c2nnc(SCC(=O)NC3CCCC3)n2C)cc1	/	/	19	2	-3	/	/	/
Cc1conc1NC(c1cccs1)c1ccc2cccnc2c1O (centres undefined)	97*	83*	66*	7	70*	39	23	5
COc1cccc(Cn2c(NCC(C)C)nc3c2c(=O)n(C)c(=O)n3C)c1	2	5	9	6	-17	-9	/	/
CCCN1CCN(CCCNC(=O)c2cc3c(s2)-c2c(C)cccc2OC3)CC1	/	/	8	10	-29	/	/	/
O=C(NCCc1ccccc1)c1ccc2c(c1)OCO2	/	/	91*	2	63*	/	39	6
Cc1ccc(C(=O)Nc2cnc3ccccc3c2)cc1	1	3	103*	6	97*	31	105*	5
CCC(=O)NC(c1ccc(OC)c(OC)c1)c1cc(Cl)c2cccnc2c1O (centres undefined)	81*	39*	111*	11	68*	62*	87*	30*
COc1ccc(OC)c(Nc2nc(=O)c3cccnc3s2)c1	1	3	/	0	75*	2	65*	-3
CCNC(=S)NNC(=O)c1cc(-c2ccc(OCC)cc2)nc2ccccc12	24*	31*	56	14	81*	-127	79*	0
COc1ccc(-c2noc(C(C)NC(=O)c3ccco3)n2)cc1OC (centres undefined)	/	/	21	0	9	/	/	/
S=C(Nc1ccc(Oc2ccccc2)cc1)N1CCN(c2ccccn2)CC1	-4	-3	-14	3	-16	15	/	/
COc1cc(OC)cc(N(C(=O)CNC(=O)c2ccco2)C(C(=O)NCC2CCCO2)c2ccccc2)c1 (centres undefined)	/	/	18	-5	65*	/	6	8
COC(CNS(=O)(=O)c1ccc(S(=O)(=O)NC2CC2)cc1)OC	/	/	3	-4	-59	/	/	/
O=C(Nc1ccc(Cl)cc1)Nc1cccc(C(=O)O)c1	-1	12	42	-7	66*	-1	72*	3
O=C(O)c1ccc(N/N=C/c2c[nH]c3ccccc23)cc1	/	/	79*	-4	77*	/	70*	7
O=C(N/N=C/c1cc(Cl)ccc1O)c1ccncc1	2	2	-2	3	70*	/	88*	-4
SMILES	Ba/F3 V617F tox	BaF3 tox	aSyn 5UTR inh	IEC-6 tox-1	KLF5 inhibitor	APP 5UTR inh	KLF5 confirm	IEC-6 tox-2
COc1cc(/C=N/NC(=O)c2ccccc2O)ccc1OCC(=O)Nc1ccccc1	/	/	-140	-2	-105	/	/	/
Cc1cccc(-n2ncc3c(N(CCO)CCO)ncnc32)c1	-1	4	-106	7	-59	-73	/	/
COc1ccc(C(=O)Nc2nc3ccccc3s2)c(OC)c1	/	/	79*	22	101*	/	80*	17
CC1CCCc2sc3ncn(N)c(=N)c3c21 (centres undefined)	6	9	0	3	-15	-2	/	/
COc1ccccc1N1CCN(Cc2cc(Br)c(O)c3ncccc23)CC1	98*	86*	77*	1	93*	21	65*	-2
Cc1ccc2nc(NC(=O)c3ccc(OCC4CCCO4)cc3)sc2c1 (centres undefined)	-6	1	-42	-8	68*	-37	-25	10
S=C(NCCc1ccccc1)NCCN1CCOCC1	/	/	-30	5	-39	/	/	/
COc1ccc(/C=C(\CC(=O)O)c2nc3ccccc3s2)cc1O	-2	4	-9	7	-20	-14	/	/
CC(C)(C)c1ccc(C(=O)Nc2sc3c(c2C(=O)O)CCC3)cc1	8	11	95*	6	78*	-14	75*	-2
O=C(Nc1cnccn1)C1c2ccccc2Oc2ccccc21	-3	3	19	0	-9	11	/	/
CC(Oc1ccc(Cl)cc1Cl)c1nc(-c2ccc(NC(=O)c3ccncc3)cc2)no1 (centres undefined)	1	9	-6	1	-14	-8	/	/
Oc1ccc(/C=N/N=C/c2ccc(O)c(O)c2)cc1O	/	/	-25	4	-24	/	/	/
Cc1cc(C(=O)CN2C(=O)c3ccccc3S2(=O)=O)c(C)n1CC1CCCO1 (centres undefined)	-3	1	111*	-3	83*	86*	104*	17
Cc1ccc(NC(=O)CSc2nnc(-c3ccco3)c(-c3ccco3)n2)cc1	1	1	22	-20	-6	31	/	/
COc1ccc(OCC(=O)Nc2ccccc2N2CCN(C)CC2)cc1	/	/	-13	2	17	/	/	/
CCOC(=O)N1CCN(c2ncnc3c2[nH]c2ccc(OC)cc23)CC1	4	9	0	6	-41	-6	/	/
Cc1cc(/C=N/Nc2ncnc(N)c2[N+](=O)[O-])c(C)n1-c1ccccc1	2	3	95*	7	67*	/	97*	4
COc1ccc(-c2ncncc2-c2csc(C)n2)c(O)c1OC	-2	3	-4	-2	-19	0	/	/
CCCC(=O)NC(c1ccccc1OC)c1ccc2cccnc2c1O (centres undefined)	102*	101*	124*	101*	91*	75*	97*	47*
CCOc1ccccc1C(=O)N/N=C/c1coc2ccc(Cl)cc2c1=O	/	/	/	6	-6	/	/	/
